In PubChem BioAssay (NCATS):
Results filed as inconclusive are left out. Where a call stands in place of a potency, no number is given. Active and inactive are the calls of the source. Calls follow the shape of the dose curve; as a rule, active = well fitted curve in the direction sought with a large enough effect; inconclusive = small, poorly fitted or top-dose-only effect, or another doubt; inactive = no such curve, though single readings can be large; an effect the other way counts as inactive or inconclusive.

Each compound was assayed against Methanococcus maripaludis chaperonin (MmCpn) (UniProt Q6LX38) (assay: High-Throughput Screening for Modulators of Cytosolic Chaperonin Activity: MmCpn Primary Screen (AID 488978)). Details: Purified MmCpn ATPase activity, ADP HTRF detection, 10 min; series mostly up to 76.9 µM.
In short: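 HTRF readout (320 nm excitation, 590/665 nm emission) of ADP generated by 50 nM MmCpn hydrolysing 30 uM ATP during 10 min at 37C; compound preincubated 5 min RT.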

Methanococcus maripaludis chaperonin (MmCpn), sequence (Q6LX38 1-543): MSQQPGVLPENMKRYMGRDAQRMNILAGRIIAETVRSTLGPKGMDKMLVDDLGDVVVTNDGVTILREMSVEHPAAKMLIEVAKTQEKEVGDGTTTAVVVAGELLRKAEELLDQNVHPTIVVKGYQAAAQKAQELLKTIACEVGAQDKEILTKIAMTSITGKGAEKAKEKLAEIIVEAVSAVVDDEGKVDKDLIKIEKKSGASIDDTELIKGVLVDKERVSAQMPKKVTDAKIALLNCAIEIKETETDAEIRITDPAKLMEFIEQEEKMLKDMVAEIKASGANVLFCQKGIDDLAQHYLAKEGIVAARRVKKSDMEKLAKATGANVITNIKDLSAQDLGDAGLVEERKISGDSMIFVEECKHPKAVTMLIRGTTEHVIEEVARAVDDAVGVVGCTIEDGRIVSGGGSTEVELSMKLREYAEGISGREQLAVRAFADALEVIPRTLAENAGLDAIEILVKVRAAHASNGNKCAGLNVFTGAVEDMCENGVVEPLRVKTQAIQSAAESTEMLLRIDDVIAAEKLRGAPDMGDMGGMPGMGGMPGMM

| Structure (SMILES) | outcome |
| --- | --- |
| C[N+]1(C)C2CC(OC(=O)[C@H](CO)c3ccccc3)CC1C1OC12 (stereo partly specified) | inactive |
| O=C(O)c1cc(=O)c2ccccc2[nH]1 | inactive |
| CC(C)ON([C@@H](C(=O)NO)C(C)C)S(=O)(=O)c1ccc(-c2ccccc2)cc1 | inactive |
| N#C/C(=C\c1ccc(O)c(O)c1)C(=O)NCc1ccccc1 | inactive |
| NC(=O)C1=CN(C2OC(COP(=O)(O)OP(=O)(O)OC[C@H]3O[C@@H](n4cnc5c(N)ncnc54)[C@H](OP(=O)(O)O)[C@@H]3O)C(O)C2O)C=CC1 (stereo partly specified) | inactive |
| CNC(=O)[C@H]1O[C@@H](n2cnc3c(NCc4ccc(N)cc4)ncnc32)[C@H](O)[C@@H]1O | inactive |
| C[C@@H](NC(=O)/C(C#N)=C/c1ccc(O)c(O)c1)c1ccccc1 | inactive |
| CC(N)C(=O)OC(C)(C)Cc1ccc(Cl)cc1 (stereo unspecified) | inactive |
| C[N+]1(C)CCC(OC(=O)C(c2ccccc2)c2ccccc2)CC1 | inactive |
| O=c1[nH]c2cc([N+](=O)[O-])c([N+](=O)[O-])cc2[nH]c1=O | inactive |
| NC(=S)NCCC[C@H](N)C(=O)O | inactive |
| Oc1cc(O)cc(/C=C/c2ccc(O)c(O)c2)c1 | inactive |
| CN1C2CC(OC(=O)[C@H](CO)c3ccccc3)CC1C1OC12 (stereo partly specified) | inactive |
| CC(C)CC(NP(=O)(O)O[C@@H]1O[C@@H](C)[C@H](O)[C@@H](O)[C@H]1O)C(=O)NC(Cc1c[nH]c2ccccc12)C(=O)O (stereo partly specified) | inactive |

These compounds were tested against Transient receptor potential cation channel subfamily V member 1 (Homo sapiens) (UniProt Q8NER1) (assay: HTS Assay for Compounds that Act as Enhancers of the Vanilloid Receptor 1 (AID 488979)). Details: TRPV1-expressing cells, enhancer of channel activity, stimulated with capsaicin at EC20; series mostly up to 41.7 µM.
In short: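 Calcium influx kinetics via Fluo-8 (480/520 nm) in TRPV1-expressing cells, 2000/well cultured overnight at 35.5C. Compound-alone read 3 min (agonist phase), followed by EC20 capsaicin challenge for 2 min (enhancer phase).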

Transient receptor potential cation channel subfamily V member 1 (Homo sapiens), sequence (Q8NER1 whole entry, looked up): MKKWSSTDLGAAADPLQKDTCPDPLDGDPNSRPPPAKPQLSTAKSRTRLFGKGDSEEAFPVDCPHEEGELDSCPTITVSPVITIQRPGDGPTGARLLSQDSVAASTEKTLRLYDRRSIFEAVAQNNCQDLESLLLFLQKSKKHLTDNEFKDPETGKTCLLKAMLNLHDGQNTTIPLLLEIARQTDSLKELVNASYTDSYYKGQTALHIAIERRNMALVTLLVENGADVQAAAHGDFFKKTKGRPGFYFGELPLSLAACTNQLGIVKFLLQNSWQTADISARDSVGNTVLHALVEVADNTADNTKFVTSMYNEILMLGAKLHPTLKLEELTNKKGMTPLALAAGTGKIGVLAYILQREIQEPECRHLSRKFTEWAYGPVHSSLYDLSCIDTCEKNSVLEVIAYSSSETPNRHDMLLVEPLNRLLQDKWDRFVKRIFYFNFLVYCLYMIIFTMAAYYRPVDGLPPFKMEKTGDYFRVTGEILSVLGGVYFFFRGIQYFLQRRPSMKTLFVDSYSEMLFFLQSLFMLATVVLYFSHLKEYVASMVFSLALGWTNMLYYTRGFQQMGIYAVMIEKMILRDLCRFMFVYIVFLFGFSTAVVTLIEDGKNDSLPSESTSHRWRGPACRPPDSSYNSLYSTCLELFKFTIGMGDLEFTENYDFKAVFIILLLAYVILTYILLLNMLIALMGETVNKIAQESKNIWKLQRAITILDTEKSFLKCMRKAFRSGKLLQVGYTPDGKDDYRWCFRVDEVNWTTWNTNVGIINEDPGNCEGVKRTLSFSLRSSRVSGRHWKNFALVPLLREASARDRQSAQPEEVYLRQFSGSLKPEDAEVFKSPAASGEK

| Structure (SMILES) | outcome |
| --- | --- |
| CN1CCc2ccccc2Cc2[nH]c3ccccc3c2CC1 | inactive |
| Oc1ccccc1O | inactive |
| CN(C)c1ccc(/C=C2\C(=O)Nc3ccccc32)cc1 | inactive |
| CN=c1nc(-c2ccccc2)n(-c2ccccc2)s1 | inactive |
| COc1cccc(C(=O)NCCN2CCN(c3ccc(Cl)cc3)CC2)c1 | inactive |
| O=c1[nH]c2cc(C(F)(F)F)ccc2n1-c1cc(C(F)(F)F)ccc1O | inactive |
| CCCn1c(=O)c2[nH]c(-c3ccc(OCC(=O)NCCN)cc3)nc2n(CCC)c1=O | inactive |
| Oc1cc2c(cc1O)CN(C(=S)NCCc1ccc(Cl)cc1)CCC2 | inactive |
| O=C(O)c1cc(=O)c2ccccc2[nH]1 | inactive |
| N#C/C(=C\c1ccc(O)c(O)c1)C(=O)NCc1ccccc1 | inactive |
| C[C@@H](NC(=O)/C(C#N)=C/c1ccc(O)c(O)c1)c1ccccc1 | inactive |
| O=c1[nH]c2cc([N+](=O)[O-])c([N+](=O)[O-])cc2[nH]c1=O | inactive |
| Oc1cc(O)cc(/C=C/c2ccc(O)c(O)c2)c1 | inactive |
| O=C(/C=C/c1ccc(O)cc1)c1ccc(O)cc1O | inactive |

The compounds below were run against Thyrotropin receptor (Homo sapiens) (UniProt P16473) (assay: qHTS Assay for Antagonists of the Thyroid Stimulating Hormone Receptor (AID 488980)). Details: TSHR-expressing cells, cAMP antagonist read-out; series mostly up to 57.5 µM.
In short: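 Inhibition of TSH-stimulated cAMP accumulation was quantified by homogeneous time-resolved FRET in TSHR-transfected HEK293 cells. Agonist: TSH, 4 nM final (EC80).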

Thyrotropin receptor (Homo sapiens), sequence (P16473 whole entry, looked up): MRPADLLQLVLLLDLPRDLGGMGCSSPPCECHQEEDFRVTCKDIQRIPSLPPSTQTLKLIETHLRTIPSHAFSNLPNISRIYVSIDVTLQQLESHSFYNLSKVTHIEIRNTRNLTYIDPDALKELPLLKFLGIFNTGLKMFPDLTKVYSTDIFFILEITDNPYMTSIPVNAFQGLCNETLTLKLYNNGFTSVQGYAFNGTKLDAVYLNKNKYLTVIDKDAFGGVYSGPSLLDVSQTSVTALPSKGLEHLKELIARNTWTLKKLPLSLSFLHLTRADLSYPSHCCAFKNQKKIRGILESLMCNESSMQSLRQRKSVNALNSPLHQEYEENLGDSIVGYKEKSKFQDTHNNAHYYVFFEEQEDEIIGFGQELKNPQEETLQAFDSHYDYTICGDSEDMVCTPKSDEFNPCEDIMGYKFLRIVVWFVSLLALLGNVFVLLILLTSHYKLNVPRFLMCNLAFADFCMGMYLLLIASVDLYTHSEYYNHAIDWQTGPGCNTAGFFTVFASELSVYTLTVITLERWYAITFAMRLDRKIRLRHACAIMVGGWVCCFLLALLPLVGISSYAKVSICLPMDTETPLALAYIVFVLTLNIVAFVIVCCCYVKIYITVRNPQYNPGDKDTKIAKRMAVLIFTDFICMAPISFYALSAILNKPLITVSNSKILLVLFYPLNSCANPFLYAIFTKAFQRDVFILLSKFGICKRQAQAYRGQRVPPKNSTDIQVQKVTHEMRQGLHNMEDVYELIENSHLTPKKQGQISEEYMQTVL

| Structure (SMILES) | outcome |
| --- | --- |
| CN1CCc2ccccc2Cc2[nH]c3ccccc3c2CC1 | inactive |
| Oc1ccccc1O | inactive |
| CN(C)c1ccc(/C=C2\C(=O)Nc3ccccc32)cc1 | inactive |
| CN=c1nc(-c2ccccc2)n(-c2ccccc2)s1 | inactive |
| COc1cccc(C(=O)NCCN2CCN(c3ccc(Cl)cc3)CC2)c1 | inactive |
| O=c1[nH]c2cc(C(F)(F)F)ccc2n1-c1cc(C(F)(F)F)ccc1O | inactive |
| NC(N)=NC(=O)c1nc(Cl)c(N2CCCCCC2)nc1N | inactive |
| CCCn1c(=O)c2[nH]c(-c3ccc(OCC(=O)NCCN)cc3)nc2n(CCC)c1=O | inactive |
| Oc1cc2c(cc1O)CN(C(=S)NCCc1ccc(Cl)cc1)CCC2 | inactive |
| O=C(O)c1cc(=O)c2ccccc2[nH]1 | inactive |
| N#C/C(=C\c1ccc(O)c(O)c1)C(=O)NCc1ccccc1 | inactive |
| C[C@@H](NC(=O)/C(C#N)=C/c1ccc(O)c(O)c1)c1ccccc1 | inactive |
| O=c1[nH]c2cc([N+](=O)[O-])c([N+](=O)[O-])cc2[nH]c1=O | inactive |
| Oc1cc(O)cc(/C=C/c2ccc(O)c(O)c2)c1 | inactive |
| O=C(/C=C/c1ccc(O)cc1)c1ccc(O)cc1O | inactive |

What follows are compounds tested against D(1A) dopamine receptor (Homo sapiens) (UniProt P21728) (assay: HTS Assay for Allosteric Agonists of the Human D1 Dopamine Receptor: Primary Screen for Agonists (AID 488981)). Details: Inducible HEK293 T-REx D1 cells, calcium-flux fluorescence, 180 s kinetic; series mostly up to 41.8 µM.
In short: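 Calcium flux in an inducible, force-coupled HEK293 Trex D1 line (overnight at 30 C): agonist mode is the 180 s kinetic read after compound; potentiator mode is the following 180 s read after dopamine at EC20.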

D(1A) dopamine receptor (Homo sapiens), sequence (P21728 whole entry, looked up): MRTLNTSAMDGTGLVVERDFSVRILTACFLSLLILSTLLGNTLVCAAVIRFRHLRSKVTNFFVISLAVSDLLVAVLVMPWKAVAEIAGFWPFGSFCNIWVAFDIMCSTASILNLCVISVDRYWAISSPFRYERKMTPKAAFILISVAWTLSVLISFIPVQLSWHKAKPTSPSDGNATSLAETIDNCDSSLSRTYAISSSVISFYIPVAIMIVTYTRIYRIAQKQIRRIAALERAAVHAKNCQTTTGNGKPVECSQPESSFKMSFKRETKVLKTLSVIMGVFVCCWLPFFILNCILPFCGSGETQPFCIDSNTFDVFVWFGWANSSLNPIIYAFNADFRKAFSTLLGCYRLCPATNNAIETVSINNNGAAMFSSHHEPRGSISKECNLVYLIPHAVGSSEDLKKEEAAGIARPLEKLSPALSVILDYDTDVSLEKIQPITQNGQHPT

| Structure (SMILES) | Potency |
| --- | --- |
| CN(C)CCCO[C@@H]1[C@H]2OC(C)(C)O[C@H]2O[C@@H]1[C@H](O)CO | inactive |
| CC(C)NC[C@@H](O)c1ccc(O)c(O)c1 | inactive |
| CN1CCc2ccccc2Cc2[nH]c3ccccc3c2CC1 | inactive |
| OC[C@H]1O[C@@H](n2cnc3c(Nc4ccccc4)ncnc32)[C@H](O)[C@@H]1O | inactive |
| CC[C@@H](C)[C@H]1O[C@]2(CC[C@H]1C)C[C@@H]1C[C@@H](CC=C(C)[C@@H](O[C@H]3C[C@H](OC)[C@@H](O[C@H]4C[C@H](OC)[C@@H](O)[C@H](C)O4)[C@H](C)O3)[C@@H](C)C=CC=C3CO[C@@H]4[C@H](O)C(C)=C[C@@H](C(=O)O1)[C@]34O)O2 | inactive |
| Nc1nc(SCc2ccc([N+](=O)[O-])cc2)c2ncn([C@@H]3O[C@H](CO)[C@@H](O)[C@H]3O)c2n1 | inactive |
| Oc1ccccc1O | inactive |
| CN(C)c1ccc(/C=C2\C(=O)Nc3ccccc32)cc1 | inactive |
| C=C[C@H]1CN2CC[C@@H]1C[C@@H]2[C@@H](O)c1ccnc2ccc(OC)cc12 | inactive |
| COc1cccc(C(=O)NCCN2CCN(c3ccc(Cl)cc3)CC2)c1 | inactive |
| CO/N=C(\C(=O)N[C@@H]1C(=O)N2C(C(=O)O)=C(COC(C)=O)CS[C@H]12)c1csc(N)n1 | inactive |
| N.N.N.N.N.N.N.N.N.N.N.N.N.N.O.O.[Ru+4].[Ru+5].[Ru+5] | inactive |
| NC(=S)c1ccc[n+]([C@@H]2O[C@@H](COP(=O)([O-])OP(=O)(O)OC[C@H]3O[C@@H](n4cnc5c(N)ncnc54)[C@H](OP(=O)(O)O)[C@@H]3O)C(O)C2O)c1 (stereo partly specified) | inactive |
| CCC1C(=O)OCC1Cc1cncn1C (stereo unspecified) | inactive |
| NC(N)=NC(=O)c1nc(Cl)c(N2CCCCCC2)nc1N | inactive |
| CCCn1c(=O)c2[nH]c(-c3ccc(OCC(=O)NCCN)cc3)nc2n(CCC)c1=O | inactive |
| O=C(O)c1cc(=O)c2ccccc2[nH]1 | inactive |
| CC(C)ON([C@@H](C(=O)NO)C(C)C)S(=O)(=O)c1ccc(-c2ccccc2)cc1 | inactive |
| N#C/C(=C\c1ccc(O)c(O)c1)C(=O)NCc1ccccc1 | inactive |
| NC(=O)C1=CN(C2OC(COP(=O)(O)OP(=O)(O)OC[C@H]3O[C@@H](n4cnc5c(N)ncnc54)[C@H](OP(=O)(O)O)[C@@H]3O)C(O)C2O)C=CC1 (stereo partly specified) | inactive |
| CNC(=O)[C@H]1O[C@@H](n2cnc3c(NCc4ccc(N)cc4)ncnc32)[C@H](O)[C@@H]1O | inactive |
| C[C@@H](NC(=O)/C(C#N)=C/c1ccc(O)c(O)c1)c1ccccc1 | inactive |
| CCc1c(C(=O)NCCc2ccc(N3CCCCC3)cc2)[nH]c2ccc(Cl)cc12 | inactive |
| C[N+]1(C)CCC(OC(=O)C(c2ccccc2)c2ccccc2)CC1 | inactive |
| O=c1[nH]c2cc([N+](=O)[O-])c([N+](=O)[O-])cc2[nH]c1=O | inactive |
| NC(=S)NCCC[C@H](N)C(=O)O | inactive |
| Oc1cc(O)cc(/C=C/c2ccc(O)c(O)c2)c1 | inactive |
| N#C/C(=C\c1ccc(-c2cc(Cl)ccc2Cl)o1)C(=O)Nc1cccc2ncccc12 | inactive |
